Results from PubChem BioAssay.
Active and inactive are the calls of the source.

What was measured:
[1] = system: Human papillomavirus type 1a protein E7 (residues 44-93); assay: HPV1a E7 fragment binders on microarrays, primary screen, biochemical, small-molecule microarray, residues 44-93, 635 nm fluorescence (AID 1108); conditions: small-molecule microarray binding, fluorescence 635 nm; higher = more signal;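 also: E7 fragment applied at 1 µg/mL in TBST for 1 h at 4 C; score combines spot fluorescence with its signal to noise ratio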
[2] = modulators of HCV replicon luciferase signal, primary screen, HCV replication inhibitor project, Huh7 cells, luciferase reporter (AID 1109); conditions: 48 h, higher = more signal;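 also: huh7 hepatoma cells harbouring a luciferase neomycin HCV replicon reporter; luciferase luminescence as measure of HCV replicon replication; test concentration not given here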
[3] = target: Left-right determination factor 2 (Homo sapiens) (UniProt O00292); assay: LEFTY2 binders on small-molecule microarrays, primary screen, biochemical, small-molecule microarray, 635 nm fluorescence scan (AID 1110); conditions: LEFTY2 binding, higher = more signal
Left-right determination factor 2 (Homo sapiens), sequence (O00292 whole entry, looked up): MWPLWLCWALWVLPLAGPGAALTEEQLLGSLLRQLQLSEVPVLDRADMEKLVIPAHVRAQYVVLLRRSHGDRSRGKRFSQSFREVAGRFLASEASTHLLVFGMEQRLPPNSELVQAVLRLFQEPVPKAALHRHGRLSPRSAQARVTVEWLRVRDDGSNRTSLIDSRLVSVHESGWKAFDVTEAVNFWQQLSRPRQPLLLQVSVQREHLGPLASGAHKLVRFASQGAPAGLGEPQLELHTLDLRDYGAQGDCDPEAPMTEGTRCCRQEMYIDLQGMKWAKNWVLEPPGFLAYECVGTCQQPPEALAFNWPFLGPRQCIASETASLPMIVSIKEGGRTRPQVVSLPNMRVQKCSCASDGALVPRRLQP

[4] = target: Calmodulin-1 (Homo sapiens) (UniProt P0DP23); assay: CALM1 binders on microarrays, EGTA buffer, profiling panel, biochemical, small-molecule microarray, Cy5-labelled CALM1 (AID 1111); conditions: Cy5-CALM1 binding fluorescence, higher = more signal;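 also: labelled calmodulin applied in Tris saline Tween buffer holding calcium plus EGTA and DTT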
[5] = target: Calmodulin-1 (Homo sapiens) (UniProt P0DP23); assay: calcium-bound CALM1 binders on microarrays, profiling panel, artefact control for SMM control-protein annotation, biochemical, small-molecule microarray, Cy5-labelled CALM1, plus calcium (AID 1112); conditions: Cy5-CALM1 binding fluorescence, higher = more signal;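 also: score merges spot fluorescence with signal to noise from triplicate slides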
[6] = small-molecule microarray binders of probe aWnt5a, primary screen, biochemical, biotinylated probe, 635/667 nm fluorescence (AID 1113); conditions: higher = more signal;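 also: score merges 667 nm fluorescence intensity with signal-to-noise per printed feature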
[7] = small-molecule microarray binders of probe aShh, primary screen, biochemical, biotinylated probe, 635/667 nm fluorescence (AID 1114); conditions: higher = more signal;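 also: probe is biotin-labelled aShh protein from a stem cell growth factor screen; measures binding of labelled protein to compounds printed on the slide; score merges feature fluorescence at 667 nm with signal-to-noise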
[8] = small-molecule microarray binders of probe aNog, primary screen, biochemical, biotinylated probe, 635/667 nm fluorescence (AID 1115); conditions: higher = more signal;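 also: probe is biotinylated aNog protein used at 0.15 µg/mL for 1 h at 4 C; z-score combines 667 nm fluorescence of each spot with its signal to noise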
[9] = target: Torsin-1A-interacting protein 1 (Homo sapiens) (UniProt Q5JTV8); assay: LAP1 binders from COS7 cell lysate, primary screen, small-molecule microarray, 635/667 nm fluorescence (AID 1116); conditions: COS7-hLAP1 lysate binding, 635 nm fluorescence, higher = more signal
Torsin-1A-interacting protein 1 (Homo sapiens), sequence (Q5JTV8 whole entry, looked up): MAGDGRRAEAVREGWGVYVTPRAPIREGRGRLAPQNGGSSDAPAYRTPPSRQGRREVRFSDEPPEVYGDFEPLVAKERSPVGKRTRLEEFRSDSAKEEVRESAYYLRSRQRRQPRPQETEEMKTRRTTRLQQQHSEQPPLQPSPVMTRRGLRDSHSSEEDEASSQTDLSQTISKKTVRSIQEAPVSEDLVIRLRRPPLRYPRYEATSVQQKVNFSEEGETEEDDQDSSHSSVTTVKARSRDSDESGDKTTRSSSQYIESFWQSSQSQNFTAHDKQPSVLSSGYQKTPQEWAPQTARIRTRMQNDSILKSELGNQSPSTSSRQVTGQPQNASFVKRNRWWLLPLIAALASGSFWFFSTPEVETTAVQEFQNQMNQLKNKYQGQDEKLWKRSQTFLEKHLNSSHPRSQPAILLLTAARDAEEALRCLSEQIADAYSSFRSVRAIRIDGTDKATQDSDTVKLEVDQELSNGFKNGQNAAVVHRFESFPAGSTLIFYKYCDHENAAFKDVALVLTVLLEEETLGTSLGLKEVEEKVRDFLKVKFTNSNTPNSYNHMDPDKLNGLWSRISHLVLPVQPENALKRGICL

[10] = target: Alpha-bungarotoxin (Bungarus multicinctus) (UniProt P60615); assay: alpha-bungarotoxin binders on microarray, profiling panel, artefact control for SMM control protein annotation, biochemical, small-molecule microarray, Alexa647 label, 635/667 nm fluorescence (AID 1117); conditions: alpha-BTX-A647 binding fluorescence, higher = more signal
Alpha-bungarotoxin (Bungarus multicinctus), sequence (P60615 whole entry, looked up): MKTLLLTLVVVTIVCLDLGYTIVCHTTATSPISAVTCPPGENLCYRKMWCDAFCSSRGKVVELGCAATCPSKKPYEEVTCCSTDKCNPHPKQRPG

Albumin (Bos taurus) = Albumin (Bos taurus) (UniProt P02769); assay: bovine serum albumin binders on microarray, profiling panel, artefact control for SMM control protein annotation, biochemical, small-molecule microarray, Alexa647 label, 635/667 nm fluorescence (AID 1118); conditions: BSA-A647 binding, fluorescence 635 nm, higher = more signal;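 also: score merges 667 nm emission intensity and signal-to-noise per printed compound spot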
Albumin (Bos taurus), sequence (P02769 whole entry, looked up): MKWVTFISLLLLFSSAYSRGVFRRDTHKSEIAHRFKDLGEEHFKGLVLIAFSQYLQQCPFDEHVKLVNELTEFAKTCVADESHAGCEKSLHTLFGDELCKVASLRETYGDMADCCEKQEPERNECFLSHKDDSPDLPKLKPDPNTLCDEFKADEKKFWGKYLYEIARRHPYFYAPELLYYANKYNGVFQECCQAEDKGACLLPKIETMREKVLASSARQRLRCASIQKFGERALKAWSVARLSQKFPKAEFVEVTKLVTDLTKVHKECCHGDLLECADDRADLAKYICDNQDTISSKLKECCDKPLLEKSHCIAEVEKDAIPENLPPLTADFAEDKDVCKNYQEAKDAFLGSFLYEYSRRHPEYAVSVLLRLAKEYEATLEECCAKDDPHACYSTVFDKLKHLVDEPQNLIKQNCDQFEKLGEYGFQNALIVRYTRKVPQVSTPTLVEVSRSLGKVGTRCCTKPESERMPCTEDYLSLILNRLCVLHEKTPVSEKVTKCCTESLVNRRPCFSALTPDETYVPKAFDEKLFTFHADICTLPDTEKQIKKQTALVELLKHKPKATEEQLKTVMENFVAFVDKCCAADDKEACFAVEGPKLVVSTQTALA

[11] = small-molecule microarray binders of probe aXIP, primary screen, biochemical, NeuroSMM set, 635/667 nm fluorescence (AID 1119); conditions: higher = more signal, called active from +8 up or from −8 down;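 also: probe is the protein aXip251-270 applied at 1 µg/mL to compound-printed slides; binding of probe to printed compounds measured as 667 nm fluorescence plus signal to noise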
[12] = small-molecule binders of probe aNOTCH3, primary screen, biochemical, small-molecule microarray, 635/667 nm fluorescence (AID 1120); conditions: higher = more signal;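 also: probe is a biotin-tagged antibody raised against NOTCH3 rather than NOTCH3 protein; score merges spot fluorescence near 667 nm with spot signal to noise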
[13] = small-molecule binders of probe aNOTCH2, primary screen, biochemical, small-molecule microarray, 635/667 nm fluorescence (AID 1121); conditions: higher = more signal;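 also: score merges feature fluorescence read at 667 nm with its signal to noise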
[14] = target: Carbonic anhydrase 2 (Homo sapiens) (UniProt P00918); assay: CAII small-molecule binders, profiling panel, biochemical, small-molecule microarray, Alexa647-labelled CAII (AID 1122); conditions: CAII-A647 binding fluorescence, higher = more signal
[15] = COS7 lysate on small-molecule microarray, probe aHis, 635 nm (AID 1123); conditions: COS7 cell lysate, fluorescence, higher = more signal;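 also: z-score combines 667nm fluorescence intensity with signal-to-noise per printed compound spot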
[16] = compound binding in COS7 lysate, probe aLAP1, primary screen, cell lysate, small-molecule microarray (AID 1124); conditions: probe aLAP1, fluorescence, higher = more signal;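 also: lysate comes from COS7 cells expressing LAP1 and is applied at 0.3 µg/mL; score merges spot fluorescence near 667 nm with signal-to-noise over triplicate slides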
Sam68 (KHDRBS1) = assay: Sam68 small-molecule binders, primary screen, biochemical, small-molecule microarray, 635 nm fluorescence (AID 1125); conditions: small-molecule microarray binding, higher = more signal;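 also: score merges 667 nm channel intensity with signal to noise over triplicate slides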
[17] = system: Chordin-like protein 2 (CHRDL2); assay: CHRDL2 small-molecule binders, primary screen, biochemical, small-molecule microarray, 635 nm fluorescence (AID 1126); conditions: small-molecule microarray binding, fluorescence 635 nm; higher = more signal;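 also: printed compound slides probed with Chrdl2 protein at 4 µg/mL for 1 h at 4 C; score merges 667 nm emission intensity with signal to noise over three replicate slides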
[18] = target: Concanavalin-A (Canavalia ensiformis) (UniProt P02866); assay: ConA small-molecule binders, primary screen, artefact control for SMM control protein annotation, biochemical, small-molecule microarray, Alexa647 label, 635 nm (AID 1127); conditions: ConA-A647 binding fluorescence, higher = more signal;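 also: z combines 667 nm emission intensity with signal-to-noise across three replicate slides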
Concanavalin-A (Canavalia ensiformis), sequence (P02866 whole entry, looked up): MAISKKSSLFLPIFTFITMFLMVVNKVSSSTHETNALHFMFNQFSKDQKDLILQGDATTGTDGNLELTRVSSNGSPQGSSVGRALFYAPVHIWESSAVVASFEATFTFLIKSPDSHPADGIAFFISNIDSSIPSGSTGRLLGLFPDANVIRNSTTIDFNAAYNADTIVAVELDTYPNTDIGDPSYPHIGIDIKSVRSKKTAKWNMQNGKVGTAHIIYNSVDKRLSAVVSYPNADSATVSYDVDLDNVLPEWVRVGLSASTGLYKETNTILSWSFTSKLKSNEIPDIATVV

Compound | composite z-score [1] | z-score [2] | composite z-score [3] | composite z-score [4] | composite z-score [5] | composite z-score [6] | composite z-score [7] | composite z-score [8] | composite z-score [9] | composite z-score [10] | composite z-score (Albumin (Bos taurus)) | composite Z-score [11] | composite z-score [12] | composite z-score [13] | composite z-score [14] | composite z-score [15] | composite z-score [16] | composite z-score (Sam68 (KHDRBS1)) | composite z-score [17] | composite z-score [18]
CCc1cc2c(nc1CC)CCN(CCC(C)=NO[C@@H](C)c1cn([C@H](CO)Cc3ccccc3)nn1)C2 | -0.296 | -2.1 | 0.483 | -0.41 | -0.555 | -0.096 | -0.147 | -0.203 | -0.11 | 0.312 | -0.0957 | 0.117 (inactive) | -0.0072 | -0.0956 | 0.317 | -0.0909 | 0.12 | -0.0161 | 0.231 | 0.0209
COC(=O)CC=C[C@@H](C)[C@@H](C=NO[C@@H]1O[C@H](COC(C)=O)[C@@H](OC(C)=O)[C@H](OC(C)=O)[C@H]1OC(C)=O)OC | -0.428 | -1.57 | 0.499 | -0.937 | -1.48 | -0.175 | -0.309 | -0.249 | -0.461 | -0.463 | 0.216 | -0.421 (inactive) | 0.0303 | -0.0294 | -0.605 | -0.152 | 0.124 | 0.702 | -0.0703 | -1.33
COC(=O)[C@H](C)NC(=O)CCC1CC(OC(=O)NCc2ccc3c(c2)OCO3)CC2(CCCC(COC(=O)NCC(c3ccccc3)c3ccccc3)O2)O1 (stereo not given in full) | 1.42 | 0.327 | 0.739 | 0.869 | -0.663 | -0.0037 | -0.229 | -0.11 | 0.587 | 1.04 | 0.409 | 0.265 (inactive) | 0.0159 | -0.123 | 0.478 | 1.29 | 0.165 | 1.29 | 0.738 | 1.12
COc1ccc(COC(=O)NN=C2C[C@@H](O)[C@@H](O)[C@@H]3[C@@H]4C(=O)N(Cc5ccccc5)C(=O)[C@@H]4CC[C@H]23)cc1 | 1.36 | -0.632 | -0.475 | 0.0114 | -0.435 | -0.0758 | -0.206 | 0.194 | 0.589 | 0.469 | 0.719 | -0.201 (inactive) | 0.0418 | -0.348 | -0.17 | 0.341 | -0.173 | 0.0827 | -0.709 | -0.266
CO[C@@H]1COC(=O)[C@H](CCSC)NC(=O)CC=C[C@@H](C)COC(=O)CCC[C@H]1C | -1.18 | -0.346 | 1.65 | -1.94 | -2.51 | -0.175 | -0.214 | -0.472 | 0.813 | -0.354 | -0.978 | 1.81 (inactive) | -0.0284 | -0.147 | -0.654 | -1.31 | 1.01 | 0.973 | 1.68 | -1.11
CCOC(=O)[C@H](CC(C)C)NC(=O)CCC1CC(OC(=O)NCCc2ccc(F)cc2)CC2(CCCC(COC(=O)NCC3CCCCC3)O2)O1 (stereo not given in full) | 0.723 | -1.11 | 0.351 | 0.255 | -0.622 | -0.19 | -0.0362 | -0.45 | 0.627 | 0.596 | 0.424 | 0.2 (inactive) | 0.119 | -0.203 | 0.255 | 2.11 | 0.0165 | 0.986 | 0.618 | 1.07
COc1cccc([C@H]2Oc3ccc(OC)cc3C(=NO[C@@H](C)c3cn([C@H](CO)Cc4ccccc4)nn3)[C@@H]2O)c1 | -0.429 | -0.727 | -0.36 | 0.465 | -0.0011 | -0.0836 | 0.0121 | 0.0918 | -0.0881 | -0.417 | 0.874 | 0.637 (inactive) | -0.132 | -0.207 | -0.0163 | 0.107 | 0.664 | -0.0592 | -0.54 | 0.373
CCOC(=O)[C@H](CC(C)C)NC(=O)CCC1CC(OC(=O)NCc2ccc3c(c2)OCO3)CC2(CCCC(COC(=O)NCc3cccc(C(F)(F)F)c3)O2)O1 (stereo not given in full) | 0.323 | -1.44 | 0.227 | 0.0753 | -0.259 | -0.148 | -0.138 | -0.316 | -0.0298 | 0.111 | -0.232 | -0.104 (inactive) | -0.136 | -0.169 | 0.284 | 0.292 | -0.37 | 0.119 | 0.192 | 0.0441
COc1ccc(O[C@H]2C=C[C@@H](c3ccccc3)O[C@@H]2CON=C(C)C)cc1 | -0.336 | -0.75 | 0.317 | 0.0047 | 0.495 | 0.0761 | 0.318 | 0.118 | 0.314 | 0.724 | 0.0254 | 0.537 (inactive) | 0.201 | -0.0548 | 0.153 | 0.136 | -0.0187 | -1.05 | 0.0435 | 0.0731
CCOC(=O)[C@H](Cc1ccccc1)NC(=O)CCC1CC(OC(=O)NCc2ccc3c(c2)OCO3)CC2(CCCC(COC(=O)NCCC(C)C)O2)O1 (stereo not given in full) | 1.38 | -1.01 | 0.619 | 0.487 | -0.252 | 0.0704 | 0.0639 | -0.19 | 0.0293 | 0.434 | 0.112 | 0.416 (inactive) | 0.0252 | -0.0707 | 0.493 | 0.394 | -0.133 | 0.907 | 0.309 | 1.11
CC(C)=CCCC(C)=CCON=C1C[C@@H](O)[C@@H](O)[C@@H]2[C@@H]3C(=O)N(C(C)(C)C)C(=O)[C@@H]3CC[C@@H]12 | 0.0739 | -0.0781 | 0.542 | -0.195 | -0.608 | -0.0203 | -0.0626 | -0.116 | 0.1 | 0.372 | 0.0038 | -0.204 (inactive) | -0.127 | -0.0859 | -0.0211 | -0.13 | -0.0115 | 0.383 | 0.129 | 0.411
COC(=O)[C@@H]1CC[C@H](C)[C@@H](c2ccc(C)cc2)N1C(=O)c1ccc(C=NOC[C@@H](C)[C@H](OCc2ccccc2)C(C)C)cc1 | 1.09 | -0.989 | 0.583 | -0.0027 | -0.607 | -0.0276 | -0.0553 | -0.302 | 1.27 | 1.25 | 0.56 | 3.28 (inactive) | 0.0271 | -0.185 | 0.239 | 1.29 | 0.247 | 1.29 | 0.43 | 0.736
